# PubChem BioAssay (Tox21)
# A number with no mark means an inactive call. Activity calls are given as the source filed them. Calls follow the shape of the dose curve; as a rule, active = well fitted curve in the direction sought with a large enough effect in the repeat runs; inconclusive = weak or mixed curves; inactive = flat fitted curve, though single readings scatter.
# Test: qHTS assay to test for compound auto fluorescence at 460 nm (blue) in HEK293 cells (AID 720678)
# Settings: blue autofluorescence 405/460 nm; series mostly up to 91.3 µM; fluorescence, % of triamterene: at the top concentration
# Excerpt: National Center for Advancing Translational Sciences [NCATS]
# NIH Chemical Genomics Center [NCGC]
# U.S. Environmental Protection Agency [EPA]
# National Institutes of Environmental Health Sciences [NIEHS]
# National Toxicology Program [NTP]
# U.S. Food and Drug Administration [FDA]
# Compound auto fluorescence often interferes with screening of the compound library against various biological targets and signaling pathways. Some of these compounds may have fluorophoric properties. Such properties may interfere with the assay outputs resulting in false positives and/or negatives. To decrease such complications and ensure the compound activities are relevant in terms of biological response, the Tox21 10K compound library was screened for auto fluorescence.
# From the fluorophores used as reporter signals in our screening assays, the auto fluorescence equivalencies of compounds against three fluorophores have been evaluated: Triamterene, Fluorescein and Rose Bengal sodium for blue, green and red fluorescence, respectively. The fluorescence intensities were measured using Excitation/Emission wavelengths at 405/460nm, 485/535nm and 540/590nm for blue, green and red labels, respectively. This assay includes the blue fluorescence data.
# Tox21 Assay Protocol Summary:
# 2,000 HEK293 cells in 5 uL of culture medium containing 10% dialyzed FBS per well were dispensed into black wall/clear bottom 1536-well plates using a Multidrop Combi Dispenser (Thermo Scientific). The assay plates were incubated for 4-5 hr at 37C to allow cell attachment to the well bottom, followed by the transfer of 23 nL compound or DMSO vehicle by a pintool work station (Kalypsys, San Diego, CA). After the assay plates were incubated overnight at 37C and 5% CO2, fluorescence intensities in the assay plates were measured by an Envision (PerkinElmer, Shelton, CT) plate reader using three labels for measuring blue, green and red fluorescence at […] 460, 535 and 590nm respectively.
# % is scaled to controls: 0 for no effect and ±100 for the full control effect.
SMILES,"fluorescence, % of triamterene",outcome
CCCCN1C=CN(C)C1,0.173% [at 18.6 µM],–
CCCCCCCC1CCCC1=O (stereo not given),-0.0674%,–
NO,-0.0553% [at 95.7 µM],–
Clc1cc(Cl)c(Cl)nc1Cl,0.038%,–
COc1cc(C(=O)NCc2ccc(OCCN(C)C)cc2)cc(OC)c1OC,-0.345% [at 18.6 µM],–
COc1cc(C(=O)OC(COCCC(C)C)CN2CCOCC2)cc(OC)c1OC (stereo not given),-0.0356% [at 46 µM],–
CC(C)(C)c1ccc(-c2ccc(C(C)(C)C)cc2)cc1,-0.12%,–
O=C(O)CC(C(=O)O)S(=O)(=O)O (stereo not given),-0.0313%,–
CCCCCC(=O)OCCc1ccccc1,0.0011%,–
CC1=NS(=O)(=O)c2cc(Cl)ccc2N1,-0.11% [at 46 µM],–
CNC(=O)Nc1ccc(Cl)c(Cl)c1,0.0064%,–
CC(=O)OCC(=O)[C@@]1(O)[C@H](C)C[C@H]2[C@@H]3CCC4=CC(=O)C=C[C@]4(C)[C@@]3(F)[C@@H](O)C[C@@]21C,–,inactive
N[C@@H](CCC(=O)O)C(=O)O,–,inactive
CCOC(=O)c1ccccc1,0.0137%,–
CC(C)NNC(=O)c1ccncc1,0.203% [at 46 µM],–
[O-][n+]1cccc(CO)c1,-0.0191% [at 46 µM],–
COc1c(N2CCNC(C)C2)c(F)cc2c(=O)c(C(=O)O)cn(C3CC3)c12 (stereo not given),-0.0901% [at 46 µM],–
CCCc1ncc(C[n+]2ccccc2C)c(N)n1,-0.0062% [at 18.6 µM],–
COc1ccc2cc1Oc1cc3c(cc1OC)CC[N+](C)(C)[C@H]3Cc1ccc(cc1)Oc1c(OC)c(OC)cc3c1[C@@H](C2)[N+](C)(C)CC3,0.0954% [at 46 µM],–
CC1=C(C/C=C(\C)CCC[C@H](C)CCC[C@H](C)CCCC(C)C)C(=O)c2ccccc2C1=O,0.144% [at 46 µM],–

SMILES,"fluorescence, % of triamterene",outcome
CCCCc1nc(Cl)c(CO)n1Cc1ccc(-c2ccccc2-c2nn[nH]n2)cc1,-0.236% [at 46 µM],–
Cc1ncc([C@@H](CCCCCCc2ccc3c(n2)NCCC3)CC(=O)O)cn1,0.51%,–
CC(=O)c1cnccn1,-0.129% [at 95.7 µM],–
NC(=O)N[C@@H](CCC(=O)O)C(=O)O,9.33% [at 46 µM],–
CC[N+](C)(CC)CCOC(=O)C1c2ccccc2Oc2ccccc21,-0.0188% [at 46 µM],–
CC(C)c1ccc2ncccc2c1,0.0275%,–
C1CCC2=NCCCN2CC1,-0.139%,–
CCC(=O)OCc1ccccc1,0.0322%,–
CC(C(=O)O)c1cccc(Oc2ccccc2)c1 (stereo not given),0.0483% [at 18.6 µM],–
CC(C)(C)OC(=O)c1cccc(N)c1,-0.0336% [at 95.7 µM],–
O=S(=O)(O)c1cccc2c(S(=O)(=O)O)cccc12,-0.344%,–
CN1CCC(=C2c3ccccc3CCc3cccnc32)CC1,0.0945% [at 46 µM],–
CC(C)=CCC/C(C)=C/C#N,-0.0028% [at 95.7 µM],–
Cc1nc2ccc(CN(C)c3ccc(C(=O)N[C@@H](CCC(=O)O)C(=O)O)s3)cc2c(=O)[nH]1,–,inactive
CC(C)CCCO,0.0226%,–
CCCCCCCCCCCCCCC(=O)O,0.0603%,–
CN1C(C)(C)CC(O)CC1(C)C,0.0595%,–
C=COCC1CCC(COC=C)CC1 (stereo not given),0.0551%,–
CCCC[N+](C)(CCCC)CCCC,-0.29%,–
CC(C)(C)C(=O)Oc1ccc(S(=O)(=O)Nc2ccccc2C(=O)NCC(=O)O)cc1,0.0101% [at 46 µM],–
